Experimental data as given in the supplement of paper PMC9694430.
Counter-ions that a name gives are not always drawn.

tested on: LOC_OS01G60330-cb001; test: thermal shift delta Tm vs DMSO control; higher = stronger stabilization (binding); conditions: 12.5 µM; protein concentration 2 µM
Summary of the method: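 Rice kinase domain constructs were expressed in E. coli, purified, and tested by differential scanning fluorimetry with compound added in DMSO. Each well of a 96-well plate held 19.5 μl of 2 μM kinase in 100 mM potassium phosphate pH 7.5, 150 mM NaCl, 10% glycerol and 5 × SYPRO Orange, and fluorescence was read from 25°C to 95°C at 0.05°C/s. The melting temperature shift is the mean of triplicates, taken against protein with DMSO alone after Boltzmann fitting.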

Q: How did the “thermal shift delta Tm” value turn out when `Cc1cnc(Nc2ccc(OCCN3CCCC3)cc2)nc1Nc1cccc(S(=O)(=O)NC(C)(C)C)c1` was run?
A: 1.83 °C

Q: For `CN1CCN(CCOc2cc(OC3CCOCC3)c3c(Nc4c(Cl)ccc5c4OCO5)ncnc3c2)CC1` [Saracatinib (AZD0530)], which “thermal shift delta Tm” value is on record?
A: 1.51 °C

Q: With `Cn1cc(-c2ccc(F)c(C(F)(F)F)c2)nc1C1CCN(c2ncnc3[nH]ncc23)CC1` as the compound, how does the “thermal shift delta Tm” value read?
A: 1.11 °C

Q: How did the “thermal shift delta Tm” value turn out when `O=C(O)c1ccc2c(c1)nc(Nc1cccc(Cl)c1)c1ccncc12` [Silmitasertib (CX-4945)] was run?
A: 4.93 °C

Q: `Cn1c(=O)c(F)c(Nc2ccc(I)cc2F)c2c(=O)n(C[C@@H](O)CO)cnc21` was tested. Which “thermal shift delta Tm” value did it give?
A: 1.03 °C

Q: How did the “thermal shift delta Tm” value turn out when `O=C(NC[C@H](O)CO)c1ccncc1Nc1ccc(I)cc1F` was run?
A: 0.48 °C

Q: How did the “thermal shift delta Tm” value turn out when `COc1c(C)c(C(=O)c2ccc(N)c(C(=O)O)c2)n2ccccc12` was run?
A: 0.95 °C

Q: For `COc1cc(N2CCC(N)CC2)ccc1Nc1ncc(Cl)c(-c2c[nH]c3ccccc23)n1`, which “thermal shift delta Tm” value is on record?
A: 7.59 °C

Q: How did the “thermal shift delta Tm” value turn out when `C=CC(=O)Nc1ccc2ncnc(Nc3ccc(OCc4cccc(F)c4)c(Cl)c3)c2c1` was run?
A: 8.4 °C

Q: `CCS(=O)(=O)N1CCN(c2ccc(Nc3ncc(C(N)=O)c(NC4CC4)n3)cc2)CC1` was tested. Which “thermal shift delta Tm” value did it give?
A: 9.63 °C

Q: For `O=C1c2ccc(Nc3ccc(F)cc3F)cc2CCc2ccc(OC[C@H](O)CO)cc21` [Skepinone-L], which “thermal shift delta Tm” value is on record?
A: 1.18 °C

Q: For `CCN1C(=O)CNc2ncc(-c3ccc(-c4nc[nH]n4)nc3C)nc21`, which “thermal shift delta Tm” value is on record?
A: 0.57 °C

Q: For `Cc1ccc(CNc2ncnc3ccc(-c4ccc(CO)o4)cc23)o1`, which “thermal shift delta Tm” value is on record?
A: 0.84 °C

Q: For `CCc1cncnc1N1CCN(Cc2nc3ccc(C(F)(F)F)cc3[nH]2)CC1`, which “thermal shift delta Tm” value is on record?
A: 0.04 °C

Q: With `Cc1cc(CN2CCN(c3c(Br)cnc4nc(-c5ccc(N6CCN(C)CC6)cc5)[nH]c34)CC2)no1` as the compound, how does the “thermal shift delta Tm” value read?
A: 3.22 °C

Q: How did the “thermal shift delta Tm” value turn out when `Cc1nc(-c2cn3c(n2)-c2ccc(-c4cnn(C(C)(C)C(N)=O)c4)cc2OCC3)n(C(C)C)n1` [Taselisib (GDC 0032)] was run?
A: 0.33 °C

Q: How did the “thermal shift delta Tm” value turn out when `Cc1ccc(NC(=O)c2ccc(CN3CCN(C)CC3)cc2)cc1Nc1nccc(-c2cccnc2)n1` [Imatinib Mesylate (STI571)] was run?
A: 0.66 °C

Q: For `O=c1cc(N2CCOCC2)oc2c(-c3ccccc3)cccc12`, which “thermal shift delta Tm” value is on record?
A: 1.07 °C

Q: How did the “thermal shift delta Tm” value turn out when `Nc1ncccc1-c1nc2ccc(-c3ccccc3)nc2n1-c1ccc(C2(N)CCC2)cc1` [Miransertib (ARQ 092) HCl] was run?
A: 0.58 °C

Q: How did the “thermal shift delta Tm” value turn out when `CNS(=O)(=O)C[C@H]1CC[C@H](N(C)c2[nH]cnc3nccc2-3)CC1` [Oclacitinib] was run?
A: 4.38 °C

Q: For `N#Cc1ccc2[nH]c(O)c(-c3ccc(CN4CCOCC4)cn3)c2c1`, which “thermal shift delta Tm” value is on record?
A: 0.88 °C

Q: `C[C@]1(O)C[C@@H](c2nc(-c3ccc4ccc(-c5ccccc5)nc4c3)c3c(N)nccn32)C1` [Linsitinib (OSI-906)] was tested. Which “thermal shift delta Tm” value did it give?
A: 1.43 °C

Q: Which “thermal shift delta Tm” value does the source give for `CN1CCC(COc2cnc(-c3cccc(Cn4nc(-c5cccc(C#N)c5)ccc4=O)c3)nc2)CC1` here?
A: 0.27 °C

Q: `CC(C)(C)c1nc(-c2ccc(NC(=O)Nc3cccc(C(F)(F)F)c3)c3ccccc23)c2c(N)nccn12` [kira6] was tested. Which “thermal shift delta Tm” value did it give?
A: 1.17 °C

Q: Which “thermal shift delta Tm” value does the source give for `Oc1c(F)cc(-c2cnccc2-c2ccc(N3CCOCC3)cc2)cc1F` here?
A: 1.01 °C

Q: How did the “thermal shift delta Tm” value turn out when `CC(C)[C@H](CO)Nc1nc(Nc2cccc(Cl)c2)c2ncn(C(C)C)c2n1` [Purvalanol A] was run?
A: 5.05 °C

Q: For `CNC(=O)c1cc(Oc2ccc(NC(=O)Nc3ccc(Cl)c(C(F)(F)F)c3)cc2)ccn1` [Sorafenib], which “thermal shift delta Tm” value is on record?
A: 3.63 °C

Q: `O=c1cc(-c2cccc3c2Sc2ccccc2S3)oc(N2CCOCC2)c1` was tested. Which “thermal shift delta Tm” value did it give?
A: 1.07 °C

Q: Which “thermal shift delta Tm” value does the source give for `N#Cc1c(Oc2ccc(F)c(NC(=O)Cc3cccc(C(F)(F)F)c3)c2)ccc2nc(NC(=O)C3CC3)sc12` here?
A: 1.23 °C

Q: How did the “thermal shift delta Tm” value turn out when `CC[C@@](C)(Nc1ccnc(-c2c[nH]c3ncccc23)n1)C(=O)NCC(F)(F)F` [Decernotinib (VX-509)] was run?
A: 0.73 °C

Q: How did the “thermal shift delta Tm” value turn out when `CCNC(=O)Nc1ccc(-c2nc3c(c(N4CCOC[C@@H]4C)n2)CCN(C2COC2)C3)cc1` was run?
A: 0.52 °C

Q: For `COc1cc(OC)cc(N(CCNC(C)C)c2ccc3ncc(-c4cnn(C)c4)nc3c2)c1`, which “thermal shift delta Tm” value is on record?
A: 0.09 °C

Q: For `C[C@@]1(C(=O)Nc2ccc(F)nc2)CCCN1c1nc(Nc2cc(C3CC3)n[nH]2)c2cccn2n1`, which “thermal shift delta Tm” value is on record?
A: -2.64 °C

Q: With `O=C1CCc2c(Oc3ccc4c(c3)[C@@H]3[C@H](O4)[C@H]3c3nc4cc(C(F)(F)F)ccc4[nH]3)ccnc2N1` [Lifirafenib (BGB-283)] as the compound, how does the “thermal shift delta Tm” value read?
A: 3.33 °C

Q: `O=C1Nc2ccc(CN3C(=O)CSC3=O)cc2/C1=C/c1cc(CN2CCOCC2)c[nH]1` was tested. Which “thermal shift delta Tm” value did it give?
A: 0.38 °C

Q: For `CN(c1ccccc1CNc1nc(Nc2ccc3c(c2)CC(=O)N3)ncc1C(F)(F)F)S(C)(=O)=O`, which “thermal shift delta Tm” value is on record?
A: 2.26 °C

Q: Which “thermal shift delta Tm” value does the source give for `Cc1nc(N)sc1-c1ccnc(Nc2ccc(N3CCOCC3)cc2)n1` here?
A: 3.15 °C
